According to the supplement of paper PMC4206461:

Test system: Pseudomonas aeruginosa PA14 dppBCDF deletion mutant
Assay: respiration area under curve with compound as sole nitrogen source, 24 h (OmniLog AUC (arbitrary units)); higher = more respiration / better utilisation as nitrogen source, active = 2000 or more
Conditions: plate: PM8
Method: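 Biolog Phenotype MicroArray plates PM6-PM8: each di/tripeptide is the sole nitrogen source. Tetrazolium reduction was read in the OmniLog every 15 min for 24 h at 37°C and summarised as area under the respiration curve (arbitrary units). Values below 2000 count as no respiration. Strain is the dipeptide ABC transporter deletion mutant.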

SMILES | respiration area under curve
N[C@@H](Cc1ccc(O)cc1)C(=O)NCC(=O)NCC(=O)O | 4900 (active)
